PubChem BioAssay (NCATS)
Records with an inconclusive call do not appear. Entries that show only a call come without a potency. The source made the active and inactive calls. Calls follow the shape of the dose curve; as a rule, active = well fitted curve in the direction sought with a large enough effect; inconclusive = small, poorly fitted or top-dose-only effect, or another doubt; inactive = no such curve, though single readings can be large; an effect the other way counts as inactive or inconclusive.

biological target: Rap guanine nucleotide exchange factor 3 (Homo sapiens) (UniProt O95398); assay: Counterscreen qHTS for antagonist of cAMP-regulated guanine nucleotide exchange factor 3 (EPAC1) (AID 1645888); conditions: Rap1B-BODIPY-GDP nucleotide exchange, fluorescence; series mostly up to 154 µM;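 also: fluorescence loss as bound BODIPY-GDP is released from Rap1B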
Sequence (O95398 whole entry, looked up): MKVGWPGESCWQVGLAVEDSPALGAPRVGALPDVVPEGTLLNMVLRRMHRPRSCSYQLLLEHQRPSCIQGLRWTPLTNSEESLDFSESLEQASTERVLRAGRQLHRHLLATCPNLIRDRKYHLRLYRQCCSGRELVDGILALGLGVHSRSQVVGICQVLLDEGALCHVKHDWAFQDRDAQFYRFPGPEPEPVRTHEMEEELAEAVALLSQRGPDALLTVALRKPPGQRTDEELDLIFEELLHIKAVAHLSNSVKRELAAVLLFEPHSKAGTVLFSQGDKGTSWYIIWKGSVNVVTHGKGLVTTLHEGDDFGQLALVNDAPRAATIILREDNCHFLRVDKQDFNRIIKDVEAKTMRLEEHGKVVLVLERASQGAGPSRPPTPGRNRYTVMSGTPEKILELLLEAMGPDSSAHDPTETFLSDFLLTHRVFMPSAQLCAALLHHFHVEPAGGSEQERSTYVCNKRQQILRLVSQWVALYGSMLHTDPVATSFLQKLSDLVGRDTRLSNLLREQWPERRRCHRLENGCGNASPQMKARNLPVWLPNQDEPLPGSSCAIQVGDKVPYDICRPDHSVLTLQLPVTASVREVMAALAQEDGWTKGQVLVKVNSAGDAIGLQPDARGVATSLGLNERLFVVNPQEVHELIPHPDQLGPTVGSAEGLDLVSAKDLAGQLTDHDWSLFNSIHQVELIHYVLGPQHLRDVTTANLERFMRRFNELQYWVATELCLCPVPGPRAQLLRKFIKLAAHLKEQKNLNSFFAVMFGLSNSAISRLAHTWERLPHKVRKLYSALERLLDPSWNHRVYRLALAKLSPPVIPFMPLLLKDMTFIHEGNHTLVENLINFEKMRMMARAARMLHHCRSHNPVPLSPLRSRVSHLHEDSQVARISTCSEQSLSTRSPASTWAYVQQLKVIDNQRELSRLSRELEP
How it was run: (§1)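 Rap1B–BODIPY-GDP (250 nM) with 50 uM GDP; compounds pin-transferred to 9.74 nM–152 uM final (activator) or from 7.32 nM upwards (inhibitor). Fluorescence Ex/Em 480/540 nm read at 5 and 30 min, then after adding cAMP or buffer, at room temperature.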

Row | SMILES | activity change, negative = inhibition | Potency
1 | O=S(=O)(Nc1nccs1)c1ccc(Nc2nnc(-c3ccccc3)c3ccccc23)cc1 | 3.85% [at 30.8 µM] (inactive) | 
2 | O=C1c2ccccc2C(c2nnnn2Cc2ccccc2)N1CCc1c[nH]c2ccccc12 (stereo not given) |  | inactive
3 | CCCCc1ccc(NC(=O)CN2C(=O)C3CCCCC3C2=O)cc1 (stereo not given) |  | inactive
4 | O=C1C(=Cc2cn(-c3ccccc3)nc2-c2ccc(OCc3ccc(Cl)cc3)cc2)SC(=S)N1CCS(=O)(=O)O |  | inactive
5 | CCOC(=O)c1c(NC(=O)c2ccc(S(=O)(=O)N(C)CC3CCCO3)cc2)sc2c1CCN(C)C2 (stereo not given) |  | inactive
6 | Cc1ccc2oc(=O)c3cnn(CC(=O)NC4CCC(C)CC4)c3c2c1 (stereo not given) |  | inactive
7 | COc1ccc(NC(=O)c2cccnc2NCCc2ccccc2)cc1 |  | inactive
8 | CCCCC[C@H](C)N1C[C@H](COCc2ccccc2)Oc2cc(N3CCC[C@H]3C(N)=O)ccc2S1(=O)=O |  | inactive
9 | COc1ccc(-c2nc(CCNS(=O)(=O)c3ccc4c(c3)OCCO4)cs2)cc1 |  | inactive
10 | O=C(COC(=O)c1c2c(nc3ccccc13)/C(=C\c1ccco1)CC2)NC1CCCC1 |  | inactive
11 | CCOC(=O)c1c(C)[nH]c(C(=O)C(C)OC(=O)c2ccc(NC(=O)CC#N)cc2)c1C (stereo not given) |  | inactive
12 | O=C(CC1C[C@H](C(=O)N2CCCCC2)[C@@]2(CCc3ccccc3)c3[nH]c4ccccc4c3CCN2C1=O)NCCCn1ccnc1 (stereo not given in full) |  | inactive
13 | O=S(=O)(Nc1ccccc1N1CCCC1)c1ccccc1C(F)(F)F |  | inactive
14 | CC1(c2ccccc2)CC(C)(C)N2C(=O)C(=O)c3cccc1c32 (stereo not given) | -4.27% [at 30.8 µM] (inactive) | 
15 | CCOC(=O)c1c(CC(C)C)csc1NC(=O)COC(=O)c1ccc(O)cc1 |  | inactive
16 | CCOc1cc(C)c(-c2onc(C(F)(F)F)c2-c2csc(C)n2)c(O)c1 |  | inactive
17 | O=C(Nc1ccccc1C(=O)Nc1nnc(C(F)(F)F)s1)c1ccccc1Cl |  | inactive
18 | CCCCn1c(=O)[nH]c(=O)c2c1nc(-c1ccccc1F)n2Cc1ccccc1OC |  | inactive
19 | CCCN(CCC)Cc1cc(=O)oc2cc(OC)ccc12 |  | inactive
20 | Cc1cc(Br)c2c(c1)[C@](O)(c1cn(C)c3ccccc13)C(=O)N2C | -15.6% [at 30.8 µM] (inactive) | 

Row | SMILES | activity change, negative = inhibition | Potency
21 | N#Cc1c(-c2ccc(Cl)cc2)cc(-c2cccs2)nc1SCC(=O)O |  | inactive
22 | Cc1ccc2nc(-c3cccc(Br)c3)c(Cc3ccccn3)n2c1 |  | inactive
23 | C=C1CC2C(=O)N(Cc3cc(OC)ccc3OC)C(C(=O)OCC)(C(=O)OCC)C1N2C(=O)OC(C)(C)C (stereo not given) |  | inactive
24 | Cn1c2ccccc2c2cc(/C=N/NC(=O)c3cc(O)cc(O)c3)ccc21 |  | inactive
25 | CC(C)=CCC[C@H](C)C[C@@H]1Cc2[nH][nH]c(=O)c2[C@H](c2ccc(F)cc2)O1 |  | inactive
26 | O=[N+]([O-])c1ccc(C=NNc2ccc(S(=O)(=O)O)cc2)cc1 | -18.7% [at 30.8 µM] (inactive) | 
27 | COc1ccc(/C=C/C(=O)c2ccccc2)c(OC)c1 | -16.1% [at 30.8 µM] (inactive) | 
28 | Cc1ccc(Nc2c([N+](=O)[O-])c(=O)oc3ccccc23)cc1C |  | inactive
29 | CCCc1[nH]c2ccc(C#N)cc2c1CCC |  | inactive
30 | COc1cc(/C=C2\SC(=S)N(NC(=O)c3ccc(O)c(OC)c3)C2=O)ccc1O |  | inactive
31 | CCOC(=O)[C@H]1[C@H]2COc3ccc(C)cc3[C@@H]2N2C(=O)c3cc(F)c(F)cc3NC(=O)[C@@]12C |  | inactive
32 | O=C(O)c1[nH]c2ccccc2c1C(c1cccc(O)c1)c1c(C(=O)O)[nH]c2ccccc12 |  | inactive
33 | COc1cccc(/C=C2/NC(=O)N(CC(=O)Nc3ccc(C)cc3)C2=O)c1OCc1cccc(C(=O)O)c1 |  | inactive
34 | Cc1ccccc1-c1ccc(CN2C(C(C)C)C(=O)N(Cc3cn(CCC4OCCO4)nn3)CCS2(=O)=O)cc1 (stereo not given) |  | inactive
35 | O=C1[C@H](Cc2ccccc2)NCC=CC[C@@H](c2ccc(Cl)cc2)N1Cc1ccc(Cl)cc1 |  | inactive
36 | COc1ccccc1N1C(=O)C2C(C(=O)c3ccccc3)=NN(c3ccc(Br)cc3)C2C1=O (stereo not given) |  | inactive
37 | CCOc1ccc(NC(=NCc2ccc3c(c2)OCO3)SC2CC(=O)N(c3ccc(C(=O)O)cc3)C2=O)cc1 (stereo not given) |  | inactive
38 | CCc1cc(=O)oc2cc(C)cc(OCC(=O)N[C@@H](CSCc3ccccc3)C(=O)O)c12 |  | inactive
39 | O=C(O)C1Nc2c(Cl)cc(Cl)c(Cl)c2C2C=CCC12 (stereo not given) |  | inactive
40 | O=c1oc2ccccc2n1Cc1ccccc1Cl |  | inactive

biological target: Rap guanine nucleotide exchange factor 3 (Homo sapiens) (UniProt O95398); assay: Counterscreen qHTS for agonist of cAMP-regulated guanine nucleotide exchange factor 3 (EPAC1) (AID 1645889); conditions: EPAC1 Rap1B-BODIPY-GDP exchange, fluorescence; series mostly up to 154 µM; also: nearly all actives have a fitted effect of over 40% in size; also: potency is read from the fitted curve at half-maximal effect
How it was run: as §1

Row | SMILES | activation | Potency
41 | O=S(=O)(Nc1nccs1)c1ccc(Nc2nnc(-c3ccccc3)c3ccccc23)cc1 | 17.5% [at 30.8 µM] (inactive) | 
42 | O=C1c2ccccc2C(c2nnnn2Cc2ccccc2)N1CCc1c[nH]c2ccccc12 (stereo not given) |  | inactive
43 | CCCCc1ccc(NC(=O)CN2C(=O)C3CCCCC3C2=O)cc1 (stereo not given) |  | inactive
44 | O=C1C(=Cc2cn(-c3ccccc3)nc2-c2ccc(OCc3ccc(Cl)cc3)cc2)SC(=S)N1CCS(=O)(=O)O |  | 50.1 µM (active)
45 | CCOC(=O)c1c(NC(=O)c2ccc(S(=O)(=O)N(C)CC3CCCO3)cc2)sc2c1CCN(C)C2 (stereo not given) |  | inactive
46 | Cc1ccc2oc(=O)c3cnn(CC(=O)NC4CCC(C)CC4)c3c2c1 (stereo not given) |  | inactive
47 | COc1ccc(NC(=O)c2cccnc2NCCc2ccccc2)cc1 |  | inactive
48 | CCCCC[C@H](C)N1C[C@H](COCc2ccccc2)Oc2cc(N3CCC[C@H]3C(N)=O)ccc2S1(=O)=O |  | inactive
49 | COc1ccc(-c2nc(CCNS(=O)(=O)c3ccc4c(c3)OCCO4)cs2)cc1 |  | inactive
50 | O=C(COC(=O)c1c2c(nc3ccccc13)/C(=C\c1ccco1)CC2)NC1CCCC1 |  | inactive
51 | CCOC(=O)c1c(C)[nH]c(C(=O)C(C)OC(=O)c2ccc(NC(=O)CC#N)cc2)c1C (stereo not given) |  | inactive
52 | O=C(CC1C[C@H](C(=O)N2CCCCC2)[C@@]2(CCc3ccccc3)c3[nH]c4ccccc4c3CCN2C1=O)NCCCn1ccnc1 (stereo not given in full) |  | inactive
53 | O=S(=O)(Nc1ccccc1N1CCCC1)c1ccccc1C(F)(F)F |  | inactive
54 | CC1(c2ccccc2)CC(C)(C)N2C(=O)C(=O)c3cccc1c32 (stereo not given) | 21.7% [at 30.8 µM] (inactive) | 
55 | CCOC(=O)c1c(CC(C)C)csc1NC(=O)COC(=O)c1ccc(O)cc1 |  | inactive
56 | CCOc1cc(C)c(-c2onc(C(F)(F)F)c2-c2csc(C)n2)c(O)c1 |  | inactive
57 | O=C(Nc1ccccc1C(=O)Nc1nnc(C(F)(F)F)s1)c1ccccc1Cl |  | inactive
58 | CCCCn1c(=O)[nH]c(=O)c2c1nc(-c1ccccc1F)n2Cc1ccccc1OC |  | inactive
59 | CCCN(CCC)Cc1cc(=O)oc2cc(OC)ccc12 |  | inactive
60 | Cc1cc(Br)c2c(c1)[C@](O)(c1cn(C)c3ccccc13)C(=O)N2C | 24.7% [at 30.8 µM] (inactive) | 

Row | SMILES | activation | Potency
61 | N#Cc1c(-c2ccc(Cl)cc2)cc(-c2cccs2)nc1SCC(=O)O |  | inactive
62 | Cc1ccc2nc(-c3cccc(Br)c3)c(Cc3ccccn3)n2c1 |  | inactive
63 | C=C1CC2C(=O)N(Cc3cc(OC)ccc3OC)C(C(=O)OCC)(C(=O)OCC)C1N2C(=O)OC(C)(C)C (stereo not given) |  | inactive
64 | Cn1c2ccccc2c2cc(/C=N/NC(=O)c3cc(O)cc(O)c3)ccc21 |  | inactive
65 | CC(C)=CCC[C@H](C)C[C@@H]1Cc2[nH][nH]c(=O)c2[C@H](c2ccc(F)cc2)O1 |  | inactive
66 | O=[N+]([O-])c1ccc(C=NNc2ccc(S(=O)(=O)O)cc2)cc1 | 6.23% [at 30.8 µM] (inactive) | 
67 | COc1ccc(/C=C/C(=O)c2ccccc2)c(OC)c1 | -1.52% [at 30.8 µM] (inactive) | 
68 | Cc1ccc(Nc2c([N+](=O)[O-])c(=O)oc3ccccc23)cc1C |  | inactive
69 | CCCc1[nH]c2ccc(C#N)cc2c1CCC |  | inactive
70 | COc1cc(/C=C2\SC(=S)N(NC(=O)c3ccc(O)c(OC)c3)C2=O)ccc1O |  | inactive
71 | CCOC(=O)[C@H]1[C@H]2COc3ccc(C)cc3[C@@H]2N2C(=O)c3cc(F)c(F)cc3NC(=O)[C@@]12C |  | inactive
72 | O=C(O)c1[nH]c2ccccc2c1C(c1cccc(O)c1)c1c(C(=O)O)[nH]c2ccccc12 |  | inactive
73 | COc1cccc(/C=C2/NC(=O)N(CC(=O)Nc3ccc(C)cc3)C2=O)c1OCc1cccc(C(=O)O)c1 |  | inactive
74 | Cc1ccccc1-c1ccc(CN2C(C(C)C)C(=O)N(Cc3cn(CCC4OCCO4)nn3)CCS2(=O)=O)cc1 (stereo not given) |  | inactive
75 | O=C1[C@H](Cc2ccccc2)NCC=CC[C@@H](c2ccc(Cl)cc2)N1Cc1ccc(Cl)cc1 |  | inactive
76 | COc1ccccc1N1C(=O)C2C(C(=O)c3ccccc3)=NN(c3ccc(Br)cc3)C2C1=O (stereo not given) |  | inactive
77 | CCOc1ccc(NC(=NCc2ccc3c(c2)OCO3)SC2CC(=O)N(c3ccc(C(=O)O)cc3)C2=O)cc1 (stereo not given) |  | inactive
78 | CCc1cc(=O)oc2cc(C)cc(OCC(=O)N[C@@H](CSCc3ccccc3)C(=O)O)c12 |  | inactive
79 | O=C(O)C1Nc2c(Cl)cc(Cl)c(Cl)c2C2C=CCC12 (stereo not given) |  | inactive
80 | O=c1oc2ccccc2n1Cc1ccccc1Cl |  | inactive
